RORg inh = qHTS for inhibitors of ROR gamma transcriptional activity; hit rate 5.4% among 310,000; Nuclear receptor ROR-gamma (Mus musculus), P51450; Potency, µM (highest dose often 53.6 µM), for the others: at the top dose activity change, negative = inhibition, hits mostly inhibitors; Drosophila S2 Gal4-RORgamma UAS-luciferase reporter, 20 h; further: on the % scale 0 is the no-effect control and ±100 the full control effect; nearly all actives have a fitted effect of over 60% in size
Target sequence (P51450 whole entry, looked up, the tested form may be a part): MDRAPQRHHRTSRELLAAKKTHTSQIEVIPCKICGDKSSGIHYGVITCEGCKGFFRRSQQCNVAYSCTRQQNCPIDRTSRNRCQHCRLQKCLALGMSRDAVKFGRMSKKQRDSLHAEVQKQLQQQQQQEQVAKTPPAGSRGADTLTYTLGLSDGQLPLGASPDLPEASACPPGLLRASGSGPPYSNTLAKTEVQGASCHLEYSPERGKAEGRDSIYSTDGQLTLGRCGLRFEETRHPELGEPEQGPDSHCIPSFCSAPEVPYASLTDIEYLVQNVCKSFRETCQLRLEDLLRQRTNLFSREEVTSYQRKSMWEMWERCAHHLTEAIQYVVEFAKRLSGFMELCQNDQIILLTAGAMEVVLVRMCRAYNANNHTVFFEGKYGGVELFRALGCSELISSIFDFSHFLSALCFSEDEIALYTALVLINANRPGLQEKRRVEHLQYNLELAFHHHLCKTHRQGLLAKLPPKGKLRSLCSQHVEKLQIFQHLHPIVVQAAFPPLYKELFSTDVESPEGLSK
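Using a luciferase readout, inhibitors were identified by reduced reporter activity in Drosophila cells coexpressing a copper-inducible Gal4–ROR gamma fusion and UAS-driven Photinus luciferase, incubated 20 hr after 700 uM copper sulfate.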
SW480 rereplic = A quantitative high throughput screen for small molecules that induce DNA re-replication in SW480 colon adenocarcinoma cells; SW480 DNA re-replication, Hoechst DNA content imaging, 48 h; Potency, µM (doses to about 46.1 µM), for the others: at the top dose re-replication activation, actives largely listed as activators; hit rate 1.8% among 340,000; further: % of control where 0% means no effect; nearly all actives have a fitted effect of over 55% in size
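DNA re-replication was detected as more nuclei of elevated Hoechst intensity after 48 hr exposure to compound (23 nL pinned per well of 250 cells).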
MCF10A rerep = A quantitative high throughput screen for small molecules that induce DNA re-replication in MCF 10a normal breast cells; hit rate 2.9% among 350,000; MCF 10A DNA re-replication, Hoechst nuclear intensity, 48 h; Potency, µM (doses to about 46.1 µM), without a hit: top-dose activity, positive = re-replication, most hits filed as activators; further: % of control where 0% means no effect; nearly all actives have a fitted effect of over 50% in size
ELG1 DNA repair = qHTS screen for small molecules that inhibit ELG1-dependent DNA repair in human embryonic kidney (HEK293T) cells expressing luciferase-tagged ELG1. HEK293T ELG1-luciferase reporter, luminescence, 16 h; DNA damage induced by 5-fluorouridine. Potency, µM (top dose mostly 46.1 µM), inactives show at the top dose activity change, negative = inhibition, actives largely listed as inhibitors. hit rate 2.3% among 330,000; further: on the % scale 0 is the no-effect control and ±100 the full control effect; nearly all actives have a fitted effect of over 55% in size
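In this reporter screen, reduction of luminescence relative to DMSO vehicle indicated activity. Compounds and 5-fluorouridine were added together to 2,000 cells per well, incubated for 16 hr at 37 °C, then developed with ONE-Glo.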
VP16 counter = VP16 counterscreen qHTS for inhibitors of ROR gamma transcriptional activity; Drosophila S2 Gal4-VP16 UAS-luciferase, luminescence, 20 h; Potency, µM (top dose mostly 53.6 µM), without a hit: at the highest dose activity, negative = inhibition, usual class: inhibitors; hit rate 3.5% among 310,000; AID 2546, 2010;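 further: Gal4-VP16 expression switched on by copper sulfate through the metallothionein promoter; on the % scale 0 is the no-effect control and ±100 the full control effect; nearly all actives have a fitted effect of over 50% in size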
* hit, by the source's call; ? = inconclusive; nt = no result shown; ! = not active in a repeat; [ ] = remark or other dose. Most compounds without a hit are left out; they make up all but 10% or so of the library. The call rests on the fitted dose curve; in most records, active means well fitted curve in the direction sought with a large enough effect; inconclusive means small, poorly fitted or top-dose-only effect, or another doubt; inactive means no such curve, though single readings can be large; an effect the other way counts as inactive or inconclusive. Potency means the concentration at half of the fitted maximal effect.

SMILES | RORg inh | SW480 rereplic | MCF10A rerep | ELG1 DNA repair | VP16 counter
Cc1ccc(-n2cc(CN(C)Cc3nccn3C)c(-c3ccc(F)cc3)n2)cc1 | 7.94µM* | -1.5% | ? | -8.6% | ?
O=C(O)c1cccc(NC2=C(Cl)C(=O)c3ccccc3C2=O)c1 | 11.2µM* | ? | ? | ? | ?
Cn1c(-c2ccccc2)c(C#Cc2ccc(N)cc2)c2ccccc21 | nt | 9.2µM* | 11.6µM* | 21.5% | nt
Cc1ccc(NC(=O)CN(C)S(=O)(=O)c2ccc(Cl)s2)c(O)c1 | nt | -3.5% | 2.0% | ? | nt
CCOC(=O)c1sc(-c2ccc(Cl)cc2Cl)nc1O | 5.5% | 20.6µM* | ? | -1.2% | -4.6%
CCN(CC)S(=O)(=O)c1cc(C)ccc1SC | ? | 23.1µM* | 0.5% | 15.4% | -15.4%
Cc1ccc2[nH]c(C)c(/C=N/Nc3nc4ccccc4s3)c2c1 | -33.4% | ? | ? | 28.3% | 4.0%
Cc1ccc(C(=O)Nc2ccccc2C(=O)Nc2ccccn2)cc1Cl | ? | 20.6% | ? | -16.8% | 15.8µM*
Cc1ccc(C)c(OCCC(=O)Nc2cccc(S(=O)(=O)N3CCCCC3)c2)c1 | nt | -1.1% | 13.4% | -15.5% | nt
O=C(Nc1ccc(Cl)cc1)c1ccc(OCC2CCCO2)cc1 (stereo unspecified) | 9.9% | -9.3% | -0.1% | ? | -0.3%
O=C(NCCN1CCN(c2ccccc2)CC1)c1ccccc1F | 30.2% | 2.2% | 14.6% | 5.6% | 12.9%
COc1ccc(/C=C2\SC(=Nc3ccccc3OC)NC2=O)cc1 | ? | ? | 3.26µM* | -21.4% | ?
N#Cc1c2ccc(O)cc2n2ccccc12 | -32.7% | ? | ? | 4.11µM* | -27.9%
Cc1ccc(-c2nn(-c3cccc(F)c3)cc2CN2CCN(c3ccccn3)CC2)o1 | 9.3% | ? | ? | -7.5% | -19.1%
Cc1nc2ccccn2c1CN(C)C(=O)C1CCC(=O)N(CCc2cccc(F)c2)C1 (stereo unspecified) | -25.2% | 1.7% | 0.4% | 1.6% | -1.1%
CCCn1c(=O)c(C(=O)NCc2ccccn2)c(O)c2ccccc21 | 10µM* | ? | ? | 0.3% | ?
Cc1cc(C(=O)N/N=C/c2ccc(-c3cccc(Br)c3)o2)n[nH]1 | ? | 20.6µM* | ? | -0.6% | -19.5%
CC(c1n[nH]c(=S)n1-c1ccccc1)N1CCCCC1 (stereo unspecified) | 10µM* | -15.3% | 8.0% | -2.4% | -9.7%
COCCCNC(=O)c1ccccc1Sc1ccc(NC(C)=O)nc1 | -6.8% | 3.5% | -17.8% | 8.4% | 0.0%
Cc1cc(/C=N/NC(=O)c2cccs2)c(C)n1-c1ccccc1 | ? | -2.4% | ? | ? | ?
COCCn1c(SCC(=O)Nc2cccnc2Cl)nc2cc(Cl)ccc2c1=O | nt | -2.7% | 7.9% | ? | nt
COc1ccc(C23CC4CC(CC(C(=O)O)(C4)C2)C3)c(F)c1 | -21.8% | -12.7% | 2.5% | -0.2% | -25.7%
CCOC(=O)CNC(=O)O[C@@H]1C(=O)c2cc(OC)ccc2O[C@H]1c1ccc(OC)c(Br)c1 | 1.9% | nt | nt | nt | -2.2%
CCOc1cc(/C=C2/SC(=Nc3ccccc3)N(Cc3cccnc3)C2=O)ccc1OCC#N | -12.7% | -1.7%[9.22 µM] | ? | 18.4µM* | -6.1%
CN(C)c1ccc(/C=C(\C#N)c2ccccc2)cc1 | -25.8% | 3.66µM* | 3.66µM* | ? | -8.1%
SMILES | RORg inh | SW480 rereplic | MCF10A rerep | ELG1 DNA repair | VP16 counter
Cc1ccc(-n2c(C)cc(/C=N/NC(=O)c3ccncc3)c2C)c(C)c1 | 18.8% | 8.7% | ? | 5.5% | -6.0%
CCCn1nnnc1NC(=O)c1cc(Cl)ccc1Cl | 1.58µM* | -5.5% | ? | -4.5% | 2.24µM*
C=CCN1CC(=O)N2C(c3ccccc3)c3[nH]c4ccccc4c3C[C@H]2C1=O (stereo partly specified) | 0.8% | ? | 4.0% | 1.1% | -2.2%
CCc1cccc(NC(=S)N(CCCN2CCOCC2)C(C)c2cc3cccc(OC)c3o2)c1 (stereo unspecified) | 11.2µM* | -10.1% | 5.6% | 15.3% | ?
COC(=O)c1ccc(CNC(=O)c2cc(COc3cncc(Cl)c3)on2)cc1 | ? | 12.8% | 8.3% | 20.6µM* | -24.1%
CCCCCOC(=O)C1=C(C)NC(=O)NC1c1ccc2c(c1)OCO2 (stereo unspecified) | -18.1%[1.91 µM] | 1.3% | 10.7% | -6.4% | -3.1%
O=C(Nc1cccc(S(=O)(=O)c2cccc(NC(=O)c3ccco3)c2)c1)c1ccco1 | 24.4% | 4.3% | 10.8% | 23.1µM* | ?
Cc1cc(/C=C2/C(=O)NN(c3ccccc3)C2=O)c(C)n1-c1cccc(O)c1 | ? | 2.8% | -2.5% | ? | 15.8µM*
Clc1ccc(CNC2CCCC2)c(Cl)c1 | 4.8% | 15.7% | -7.1% | -0.3% | -1.1%
O=C(NNS(=O)(=O)c1ccc(F)cc1)c1cnn(-c2ccccc2)c1C(F)(F)F | ? | 23.3% | 0.7% | ? | 12.6µM*
CC(C)(C)C(=O)Nc1sc2c(c1-c1nc3ccccc3[nH]1)CCCC2 | 0.794µM* | 1.7% | 13µM* | 2.9% | ?
Clc1ccc(CN2C3=NCCN3c3ccccc32)cc1Cl | 17.8µM* | ? | 9.5% | ? | -15.9%
COc1cccc(CN2CCNC(=O)C2CC(=O)N(C)CCC2CCOCC2)c1OC (stereo unspecified) | 14.9% | -11.2% | 0.0% | -1.4% | -3.2%
COCCN(CCOC)c1nc(-c2ccc(C)cc2)nc2ccccc12 | 19.1% | 6.9% | ? | ? | -4.5%
Cc1ccc(N=C2NC(=O)/C(=C/c3cccn3C)S2)cc1C | -44.1% | ? | 14.6µM* | ? | -25.6%
COc1ccc(CN(C)CCCn2cnc3c(OCc4ccccc4)ncnc32)cc1 | nt | 31.7%[9.22 µM] | -6.4% | nt | nt
OC(CNCc1ccncc1)c1ccccc1 (stereo unspecified) | -27.3% | -5.5% | -2.2% | -1.9% | 5.9%
COc1ccc(NC2CCCN(C(=O)C3=NN(C)C(=O)CC3)C2)cc1OC (stereo unspecified) | -15.7% | -6.4% | 2.5% | 2.0% | 0.5%
O=C1CSC(c2ccccn2)N1c1ccc(Br)cc1 (stereo unspecified) | 1.9% | -9.5% | 9.2% | -42.0% | -8.9%

Assay outcomes: PubChem, National Center for Advancing Translational Sciences (NCATS)
